# Experimental data: PubChem BioAssay (NCI)
# Compounds without any hit were thinned out: in the full panel of roughly 83,000, 20% have a hit.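 48-hour exposure, single concentration, 96-well plates; percent growth endpoint where 0 means no net growth. Active: below 10.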 A number with no mark means an inactive call. Active and inactive are the calls of the source.
# Test system: M14 melanoma
# Experiment: NCI-60 one-dose screen, 48 h (100 = growth as untreated, 0 = no growth, -100 = all killed)
# Settings: 10 µM unless noted
row,SMILES,growth
1,COC(=O)C1=Nc2ccc(F)cc2/C1=C\c1sc(Nc2ccc(O)cc2)nc1O,49%
2,COc1ccc(OC)c(Nc2nnc(-c3ccc(Cl)cc3)o2)c1,93.1%
3,O=C(OC[C@@H]1CO1)c1cccc2c(=O)c3ccccc3[nH]c12,-65.8% (active)
4,CNC(=O)c1c(NC(=O)c2ccc(C(C)(C)C)cc2)sc2c(CN(C)C)c(O)ccc12,-72.3% (active)
5,C=C1C(=O)O[C@H]2[C@H]1CC/C(COC(=O)c1cc3cc(F)ccc3[nH]1)=C\CC[C@@]1(C)O[C@@H]21,-75.9% (active)
6,COc1ccc2[nH]cc(-c3nc(-c4cn(C)c5ccncc45)cs3)c2c1,-88.7% (active)
7,Brc1ccc(-c2cnc3nonc3n2)cc1,80.1%
8,CC(C)CN1CC(C(=O)Nc2ccc3c(c2)-c2ccccc2C3)CC1=O (stereo not given),77.4% [50 µM]
9,COc1cc2ncnc(Nc3ccc(F)c(Cl)c3)c2cc1OCC(=O)N1CCN(c2ccc(F)cc2)CC1,81.3%
10,COc1ccc(-c2cn(-c3ccc(Cl)cc3)c(SCC(=O)c3ccc([N+](=O)[O-])cc3)n2)cc1,92.4%
11,CCN(CC)S(=O)(=O)c1ccc(S(=O)(=O)N2CCC[C@@H](C(=O)N3CCN(C(=O)OC(C)(C)C)CC3)C2)cc1,77.9%
12,O=C(c1ccc(Cl)cc1Cl)N1c2ccccc2Sc2ccccc21,59.8%
13,COc1ccc(C2C3=C(COC3=O)N(CCO)c3cc4c(cc32)OCCO4)cc1OC (stereo not given),13.6%
14,N#C/C(=C\c1ccc(-c2ccc(Cl)cc2)o1)c1ccc(Cl)cc1,81.4%
15,COc1ccc(C2CC(c3ccc(Nc4nc(Nc5ccc(F)cc5)nc(Nc5ccc(F)cc5)n4)cc3)=NN2C(C)=O)cc1 (stereo not given),100%
16,CCN(CC)CCOc1nc2c3ccc(Cl)cc3nn2c2ccccc12,44.5%
17,COc1cc2c(cc1O)[C@@]1(C)[C@H](c3ccccc3Br)OC(=O)N1CC2,88.3%
18,CC(C)(C)c1cc(C=Nc2cccc(C(F)(F)F)c2)c(O)c(C(C)(C)C)c1,100%
19,CCCCCCNc1nc(NCCCCCC)c2[nH]c(NCCCCCC)nc2n1,79.5%
20,COc1ccc(C2C(C#N)=C(N)Oc3c2sc2c(Br)cccc32)cc1 (stereo not given),6.9% (active)

row,SMILES,growth
1,CC(/C=C1\SC(=S)N(CC(=O)NC(Cc2c[nH]c3ccccc23)C(=O)O)C1=O)=C\c1ccccc1 (stereo not given),103%
2,CCOC(=O)c1c(NC(=O)c2ccc(OC)cc2)sc2c(CN(C)C)c(O)ccc12,-69.4% (active)
3,O=C(CCCCl)NNc1nccc(Nc2ccc(S(=O)(=O)Nc3ccncc3)cc2)n1,97.7%
4,Nc1ncnc2c1c(-c1ccc(Oc3ccccc3)cc1)nn2CC1SSCC1O (stereo not given),-73.5% (active)
5,COc1ccc(NC(=O)c2sc3nc(C)c(C(O)c4ccccc4)cc3c2N)cc1 (stereo not given),7.65% (active)
6,COc1cccc(C(=O)OCC(O)C(=O)NC23CC4CC(CC(C4)C2)C3)c1 (stereo not given),99.1%
7,O=C(CBr)CN1C(=O)c2ccccc2C1=O,104%
8,O=C(NCc1ccccc1O)c1cccc2ccccc12,75.8%
9,CCn1cc(C(=O)NN=C2CCCCCC2)c(=O)c2ccc(C)nc21,103%
10,Nc1c(C(=O)Nc2ccccn2)sc2nc3c(cc12)C(O)CCC3 (stereo not given),21.1%
11,COc1ccc(NC(=O)c2ccc(C(=O)Nc3ccc(OC)cc3OC)cc2)c(OC)c1,79.8%
12,O=C(Nc1ncc(Cc2ccccc2Cl)s1)c1cccs1,62.3%
13,COc1ccc2nc3ccccc3c(NCc3ccccc3)c2c1,26%
14,Fc1ccc(COc2ccc(Nc3ncnc4sc5c(c34)CCCC5)cc2)cc1,104%
15,COc1ccc(C2=Nc3c/c(=C\c4c(O)[nH]c5cc(Cl)ccc45)ccc3=N2)cc1,50.5%
16,N#Cc1c(N2CCOCC2)nc(=S)[nH]c1-c1ccccc1,80.2%
17,O=C1CCC(C(=O)NN(c2ccccc2)c2ccccc2)N1 (stereo not given),12%
18,C/C(C=O)=C\c1ccc2c(c1)OCO2,121%
19,COc1cc2c(/C=C3\C(=O)Nc4ccccc43)c(C(=O)O)[nH]c2cc1C,105%
20,C/C(=N\Nc1nc(C)cs1)c1cc2ccccc2o1,95.4%
